Measurements taken from PubChem BioAssay (NCI).
This is part of a sample that, as a whole, favours compounds with a hit. Of some 79,000 tested, about 15% had one in any assay. The source made the active and inactive calls. Rule as the data show it: active = growth inhibition above about 70%; inactive = the rest.

What was measured:
[1] = NCI Yeast Anticancer Drug Screen. Data for the rad52 strain (AID 147);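 also: 0% = growth of vehicle-treated control cultures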; details: S. cerevisiae rad52 mutant growth inhibition, hits give high values
Summary of the method: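 Read-out: growth inhibition versus vehicle-treated controls. Cells were a DNA repair-deficient yeast strain treated with compounds.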

[2] = NCI Yeast Anticancer Drug Screen. Data for the wt1 strain (AID 149);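 also: 0% = growth of vehicle-treated wt1 cultures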; details: S. cerevisiae wt1 strain (SPY 50644) growth inhibition, hits give high values
Summary of the method: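 Readout: yeast growth inhibition, normalised to vehicle controls, in the wt1 strain exposed to test compounds.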

[3] = NCI Yeast Anticancer Drug Screen. Data for the rad50EPP+ strain (AID 151);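 also: 0% = growth of vehicle-treated control cultures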; details: S. cerevisiae rad50 mutant strain, hits give high values
Summary of the method: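 Growth inhibition read against vehicle controls in rad50EPP+ yeast, a strain altered in DNA damage repair, after compound exposure.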

[4] = NCI Yeast Anticancer Drug Screen. Data for the mgt1 strain (AID 153); details: S. cerevisiae mgt1 mutant growth inhibition, hits give high values
Summary of the method: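 mgt1 yeast grown with test compound; read-out is growth inhibition versus vehicle-treated cultures.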

[5] = NCI Yeast Anticancer Drug Screen. Data for the rad50 strain (AID 155);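 also: 0% = growth of vehicle-only cultures of the same strain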; details: S. cerevisiae rad50 strain growth inhibition, hits give high values
Summary of the method: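 Compounds were tested on a yeast strain with an engineered DNA damage repair alteration; the reported value is growth inhibition normalised to vehicle treatment.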

[6] = NCI Yeast Anticancer Drug Screen. Data for the mec2-1 strain (AID 157); details: S. cerevisiae mec2-1 strain, hits give high values
Summary of the method: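 Yeast mec2-1 mutant treated with compound. Readout: growth inhibition vs vehicle controls.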

[7] = NCI Yeast Anticancer Drug Screen. Data for the rad14 strain (AID 159);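 also: 0% = growth of vehicle-treated control cultures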; details: S. cerevisiae rad14 strain growth inhibition, hits give high values
Summary of the method: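 Compound-treated yeast with a defined DNA-repair lesion; growth inhibition normalised to vehicle-treated cultures.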

[8] = NCI Yeast Anticancer Drug Screen. Data for the sgs1 mgt1 strain (AID 161);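 also: 0% = growth of cultures given vehicle only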; details: S. cerevisiae sgs1 mgt1 strain, hits give high values
Summary of the method: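 Genetically altered yeast, compound exposure, growth inhibition relative to vehicle.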

[9] = NCI Yeast Anticancer Drug Screen. Data for the CLN2oe strain (AID 163);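 also: 0% = growth of vehicle-only control cultures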; details: S. cerevisiae CLN2oe strain, hits give high values
Summary of the method: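 Read-out: yeast growth inhibition, expressed relative to vehicle-only controls. The strain bears an engineered cell-cycle alteration.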

[10] = NCI Yeast Anticancer Drug Screen. Data for the cln2 rad14 strain (AID 165);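 also: 0% = growth equal to vehicle treated cultures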; details: S. cerevisiae cln2 rad14 strain, hits give high values
Summary of the method: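 cln2 rad14 yeast strain; compound exposure; growth inhibition read vs vehicle controls.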

[11] = NCI Yeast Anticancer Drug Screen. Data for the bub3 strain (AID 167); details: S. cerevisiae bub3 mutant strain, hits give high values
Summary of the method: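 Growth of a checkpoint-deficient yeast mutant is measured after compound exposure. Values represent inhibition relative to vehicle.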

[12] = NCI Yeast Anticancer Drug Screen. Data for the wt2 strain (AID 169);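 also: 0% = growth of vehicle-treated yeast cultures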; details: S. cerevisiae wt2 strain growth inhibition, hits give high values
Summary of the method: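 Read-out: growth inhibition versus vehicle-treated control cultures after compound exposure of the yeast strain.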

[13] = NCI Yeast Anticancer Drug Screen. Data for the mlh1 strain (AID 171);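 also: 0% = growth of vehicle-treated control cultures of the same strain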; details: S. cerevisiae mlh1 strain growth inhibition, hits give high values
Summary of the method: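 Read-out: growth inhibition versus vehicle controls. Strain: engineered yeast with a defined DNA repair or cell cycle defect, compound-treated.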

[14] = NCI Yeast Anticancer Drug Screen. Data for the sgs1 strain (AID 173);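 also: 0% = growth of vehicle-only control cultures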; details: S. cerevisiae sgs1 mutant, hits give high values
Summary of the method: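 Read-out: yeast growth inhibition relative to vehicle controls, following compound exposure of a strain with a defined DNA repair/cell cycle alteration.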

[15] = NCI Yeast Anticancer Drug Screen. Data for the mlh1 rad18 strain (AID 175); details: S. cerevisiae mlh1 rad18 strain growth inhibition, hits give high values
Summary of the method: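 Yeast w/ defined DNA-repair lesions; compound exposure; growth vs vehicle controls → % inhibition.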

[16] = NCI Yeast Anticancer Drug Screen. Data for the rad18 strain (AID 177); details: S. cerevisiae rad18 mutant growth inhibition, hits give high values
Summary of the method: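 Readout: growth inhibition vs vehicle controls. Cells: genetically altered yeast strain, DNA repair defect.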

[17] = at 5.0 µM (retest, dose inferred, filed as 0.5)
[18] = at 50.0 µM (retest, dose inferred, filed as 5.0)

Measured: growth inhibition

CC(=O)OC1CCC2(C)C(=CC(C3C=C4CC(OC(C)=O)CCC4(C)C4=C3C3CC5OC6(CCC(C)CO6)C(C)C5C3(C)CC4)C3=C2CCC2(C)C3CC3OC4(CCC(C)CO4)C(C)C32)C1 (stereo unspecified)
active: [1]; at 100.0 µM 88% | [3]; at 100.0 µM 76% | [4]; at 100.0 µM 83% | [5]; at 50.0 µM 91.3% | [6]; at 100.0 µM 75% | [7]; at 100.0 µM 84% | [8]; at 50.0 µM 90.7% | [11]; at 50.0 µM 74.2% | [12]; at 100.0 µM 93% | [14]; at 100.0 µM 72% | [15]; [18] 88% | [15]; at 50.0 µM 82.5%
inactive: [1]; at 1.2 µM 0% | [1]; at 3.7 µM 3% | [1]; at 11.0 µM 7% | [1]; at 33.0 µM 20% | [2]; at 1.2 µM 1% | [2]; at 3.7 µM -1% | [2]; at 11.0 µM 0% | [2]; at 33.0 µM 9% | [2]; at 100.0 µM 11% | [3]; at 1.2 µM 1% | [3]; at 3.7 µM 2% | [3]; at 11.0 µM 25% | [3]; at 33.0 µM 65% | [4]; at 1.2 µM 1% | [4]; at 3.7 µM -3% | [4]; at 11.0 µM -2% | [4]; at 33.0 µM 24% | [5]; at 1.2 µM 0% | [5]; at 3.7 µM 1% | [5]; [17] -7% | [5]; at 11.0 µM 2% | [5]; at 33.0 µM 6% | [5]; [18] 45% | [5]; at 100.0 µM 64% | [6]; at 1.2 µM -2% | [6]; at 3.7 µM 0% | [6]; [17] -12% | [6]; at 11.0 µM 1% | [6]; at 33.0 µM 9% | [6]; [18] 33% | [6]; at 50.0 µM 45% | [7]; at 1.2 µM 1% | [7]; at 3.7 µM 0% | [7]; at 11.0 µM 4% | [7]; at 33.0 µM 13% | [8]; [17] -10% | [8]; [18] 64% | [9]; at 1.2 µM -3% | [9]; at 3.7 µM -8% | [9]; at 11.0 µM -8% | [9]; at 33.0 µM -7% | [9]; at 100.0 µM 53% | [10]; [17] 37% | [10]; [18] 60% | [10]; at 50.0 µM -4.25% | [11]; at 1.2 µM 0% | [11]; at 3.7 µM -1% | [11]; [17] -2% | [11]; at 11.0 µM -3% | [11]; at 33.0 µM 2% | [11]; [18] 69% | [11]; at 100.0 µM 61% | [12]; at 1.2 µM -2% | [12]; at 3.7 µM -3% | [12]; at 11.0 µM -1% | [12]; at 33.0 µM 25% | [13]; at 1.2 µM -1% | [13]; at 3.7 µM 0% | [13]; at 11.0 µM 0% | [13]; at 33.0 µM 12% | [13]; at 100.0 µM 69% | [14]; at 1.2 µM -4% | [14]; at 3.7 µM -5% | [14]; at 11.0 µM 3% | [14]; at 33.0 µM 25% | [15]; [17] -28%

C(=Nc1ccc(-c2cc(-c3ccccc3)nc3ccc4ccccc4c23)cc1)c1ccccc1
active: [1]; at 100.0 µM 76% | [6]; [18] 72% | [8]; [18] 92% | [10]; [18] 75% | [11]; [18] 89% | [12]; at 100.0 µM 81% | [15]; [18] 85% | [16]; at 100.0 µM 73%
inactive: [1]; at 1.2 µM 34% | [1]; at 3.7 µM 40% | [1]; at 11.0 µM 37% | [1]; at 33.0 µM 53% | [2]; at 1.2 µM 26% | [2]; at 3.7 µM 24% | [2]; at 11.0 µM 9% | [2]; at 33.0 µM 31% | [2]; at 100.0 µM 57% | [3]; at 1.2 µM 16% | [3]; at 3.7 µM 7% | [3]; at 11.0 µM 15% | [3]; at 33.0 µM 10% | [3]; at 100.0 µM 6% | [4]; at 1.2 µM 21% | [4]; at 3.7 µM 11% | [4]; at 11.0 µM 12% | [4]; at 33.0 µM 10% | [4]; at 100.0 µM 47% | [5]; at 1.2 µM 23% | [5]; at 3.7 µM 24% | [5]; [17] 20% | [5]; at 11.0 µM 42% | [5]; at 33.0 µM 52% | [5]; [18] 54% | [5]; at 50.0 µM 50.2% | [5]; at 100.0 µM 68% | [6]; at 1.2 µM 11% | [6]; at 3.7 µM 5% | [6]; [17] 17% | [6]; at 11.0 µM 16% | [6]; at 33.0 µM 14% | [6]; at 50.0 µM 33% | [6]; at 100.0 µM 31% | [7]; at 1.2 µM 24% | [7]; at 3.7 µM 20% | [7]; at 11.0 µM 21% | [7]; at 33.0 µM 38% | [7]; at 100.0 µM 34% | [8]; [17] 11% | [8]; at 50.0 µM 55.2% | [9]; at 1.2 µM 29% | [9]; at 3.7 µM 24% | [9]; at 11.0 µM 34% | [9]; at 33.0 µM 38% | [9]; at 100.0 µM 37% | [10]; [17] 25% | [10]; at 50.0 µM 14.7% | [11]; at 1.2 µM -9% | [11]; at 3.7 µM -13% | [11]; [17] 12% | [11]; at 11.0 µM -5% | [11]; at 33.0 µM 14% | [11]; at 50.0 µM 50.8% | [11]; at 100.0 µM 31% | [12]; at 1.2 µM -22% | [12]; at 3.7 µM -21% | [12]; at 11.0 µM -17% | [12]; at 33.0 µM 62% | [13]; at 1.2 µM 8% | [13]; at 3.7 µM 17% | [13]; at 11.0 µM 9% | [13]; at 33.0 µM -8% | [13]; at 100.0 µM 9% | [14]; at 1.2 µM 28% | [14]; at 3.7 µM 18% | [14]; at 11.0 µM 25% | [14]; at 33.0 µM 36% | [14]; at 100.0 µM 64% | [15]; [17] 20% | [15]; at 50.0 µM 57.6% | [16]; at 1.2 µM 30% | [16]; at 3.7 µM 32% | [16]; at 11.0 µM 44% | [16]; at 33.0 µM 68%

Clc1ccc(NCNC2Nc3ccccc3N2)cc1Cl
inactive: [1]; at 1.2 µM -1% | [1]; at 3.7 µM -1% | [1]; at 11.0 µM 18% | [2]; at 1.2 µM 2% | [2]; at 3.7 µM 7% | [2]; at 11.0 µM 8% | [3]; at 1.2 µM 8% | [3]; at 3.7 µM 16% | [4]; at 1.2 µM -4% | [4]; at 3.7 µM -3% | [4]; at 11.0 µM 4% | [5]; at 1.2 µM -1% | [5]; at 3.7 µM -3% | [5]; [17] 4% | [5]; at 11.0 µM 17% | [5]; at 50.0 µM 25.6% | [6]; at 1.2 µM 0% | [6]; at 3.7 µM 5%
active: [1]; at 33.0 µM 97% | [1]; at 100.0 µM 98% | [2]; at 33.0 µM 81% | [2]; at 100.0 µM 99% | [3]; at 11.0 µM 88% | [3]; at 33.0 µM 98% | [3]; at 100.0 µM 98% | [4]; at 33.0 µM 85% | [4]; at 100.0 µM 99% | [5]; at 33.0 µM 93% | [5]; [18] 99% | [5]; at 100.0 µM 98%
